Assay [1] is described as follows: compound effects on lung adenocarcinoma cell viability – A549, calcein-AM fluorescence, 48 h, basal, profiling panel (AID 1162). Further: test concentration not given here. The following applies: higher = more signal.
Assay [2] in a line: compound effects on differentiated 3T3-L1 adipocyte viability – cell-based, 3T3-L1 adipocytes, calcein-AM fluorescence, 48 h, basal, profiling panel (AID 1163). Further: test concentration not given here. As to conditions: 3T3-L1 adipocytes viability, higher = more signal.
A short description of assay [3]: compound effects on hepatocellular carcinoma cell viability – HepG2, calcein-AM fluorescence, 48 h, basal, profiling panel (AID 1164). Further: test concentration not given here. As to conditions: higher = more signal.
The nature of assay [4]: compound effects on multiple myeloma cell viability – MM1S, calcein-AM fluorescence, 48 h, basal, profiling panel (AID 1165). Further: test concentration not given here. As to conditions: higher = more signal.
A short description of assay [5]: calcein-AM signal in unstimulated myeloma cells – cell-based, calcein-AM fluorescence, 48 h, PK04 Diversity Set, profiling panel (AID 1166).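 Further: cells grown under basal conditions without added stimulus; test concentration not given here.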 The following applies: RPMI8226 myeloma viability, higher = more signal.
Assay [6] in a line: JC-1 mitochondrial signal, unstimulated HepG2 cells – cell-based, JC-1 fluorescence, 24 h, 100 nL compound, profiling panel (AID 1167). Further: test concentration not given here. As to conditions: HepG2 mitochondrial potential, higher = more signal.
The nature of assay [7]: JC-1 mitochondrial signal, unstimulated adipocytes – cell-based, JC-1 fluorescence, 3T3-L1 adipocytes, 24 h, 100 nL compound, profiling panel (AID 1168). Further: test concentration not given here. The following applies: JC-1 mitochondrial fluorescence, higher = more signal, called active from +8 up or from −8 down.
Assay [8] in a line: JC-1 mitochondrial signal, unstimulated myeloma cells – cell-based, JC-1 fluorescence, RPMI8226, 24 h, 100 nL compound, profiling panel (AID 1169). Further: test concentration not given here. As to conditions: JC-1 mitochondrial potential fluorescence, higher = more signal.
Assay [9] can be described thus: JC-1 mitochondrial signal, unstimulated MM1S myeloma – cell-based, JC-1 fluorescence, 24 h, 100 nL compound, profiling panel (AID 1170). Further: test concentration not given here. The following applies: MM1S mitochondrial potential, higher = more signal.
Assay [10] in a line: resazurin metabolic signal in A549 cells – cell-based, resazurin fluorescence, 24 h, PK04 Diversity Set, profiling panel (AID 1171). Further: test concentration not given here. The following applies: A549 viability, higher = more signal, called active from +8 up or from −8 down. (In general: Resazurin is reduced to fluorescent resorufin, in cell work by metabolically active cells.)
The nature of assay [11]: resazurin metabolic signal in HepG2 cells – cell-based, resazurin fluorescence, 24 h, PK04 Diversity Set, profiling panel (AID 1172). Further: test concentration not given here. As to conditions: HepG2 viability, higher = more signal.
The nature of assay [12]: budding yeast growth changes without added modifier – OD600, strain BY4716, 24 h, basal condition, primary screen (AID 1173). As to conditions: S. cerevisiae BY4716 growth, OD600, 24 h; higher = more signal, called active from +8 up or from −8 down.
Assay [13] in a line: viability profiling in MM1S myeloma cells – cell-based, resazurin fluorescence, basal, 24 h, PK04 Diversity Set, profiling panel (AID 1174). Further: test concentration not given here. The following applies: higher = more signal, called active from +8 up or from −8 down.
Assay [14] addresses Dihydroorotate dehydrogenase (quinone), mitochondrial (Plasmodium falciparum (isolate 3D7)) (UniProt Q08210). Kind of assay: inhibition of P. falciparum DHODH – biochemical, C-terminal His tag, absorbance 600 nm, primary screen (AID 1175).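 Further: recombinant parasite enzyme with a five histidine tag at its C terminus; test concentration not given here.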 As to conditions: PfDHODH enzyme, DCIP absorbance 600 nm; higher = more signal, called active from +8 up or from −8 down.
Assay [15] is described as follows: inhibition of PAO1 biofilm formation – strain PAO1, LB-PBS medium, absorbance 600 nm, primary screen (AID 1176). Further: test concentration not given here. As to conditions: P. aeruginosa PAO1 growth/biofilm, A600, 12 h; higher = more signal.
A short description of assay [16]: growth modulation of vineyard yeast isolate – strain RM11-1a, OD600, basal, 24 h, primary screen (AID 1177).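 Further: cultures grown under basal conditions with no added stressor; test concentration not given here.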 As to conditions: S. cerevisiae RM11-1a growth, OD600, 24 h; higher = more signal, called active from +8 up or from −8 down.
Assay [17] is described as follows: growth of efflux-deficient E. coli DRC39 – strain DRC39, OD650, 24 h, E. coli filamentation inducers, primary screen (AID 1178).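 Further: growth measured as culture turbidity by optical density at 650 nm; test concentration not given here.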 The following applies: E. coli DRC39 acrAB, higher = more signal, called active from +8 up or from −8 down.
Assay [18] in a line: growth of efflux-deficient E. coli DRC39 – strain DRC39, OD650, 48 h, E. coli filamentation inducers, primary screen (AID 1179).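 Further: screen aims at cell division blockers that make cells filament.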 As to conditions: E. coli DRC39 delta-acrAB growth, higher = more signal, called active from +8 up or from −8 down.
Assay [19] can be described thus: viability profiling in RPMI8226 myeloma cells – cell-based, resazurin fluorescence, basal, 24 h, PK04 Diversity Set, profiling panel (AID 1180).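 Further: RPMI8826 multiple myeloma cell line at 5000 cells per well; test concentration not given here.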 As to conditions: higher = more signal.
The target of assay [20] is E3 ubiquitin-protein ligase XIAP (Homo sapiens) (UniProt P98170). Kind of assay: small molecules binding XIAP protein – biophysical, small-molecule microarray, fluorescence 635 nm, primary screen (AID 1181).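 Further: score merges 667 nm emission and signal to noise over triplicate slides.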 As to conditions: higher = more signal.

Molecules are shown by their SMILES. Active and inactive are the calls of the source. Unless noted, how the calls were made is not given here.

Chain of E3 ubiquitin-protein ligase XIAP (Homo sapiens) (P98170 whole entry, looked up): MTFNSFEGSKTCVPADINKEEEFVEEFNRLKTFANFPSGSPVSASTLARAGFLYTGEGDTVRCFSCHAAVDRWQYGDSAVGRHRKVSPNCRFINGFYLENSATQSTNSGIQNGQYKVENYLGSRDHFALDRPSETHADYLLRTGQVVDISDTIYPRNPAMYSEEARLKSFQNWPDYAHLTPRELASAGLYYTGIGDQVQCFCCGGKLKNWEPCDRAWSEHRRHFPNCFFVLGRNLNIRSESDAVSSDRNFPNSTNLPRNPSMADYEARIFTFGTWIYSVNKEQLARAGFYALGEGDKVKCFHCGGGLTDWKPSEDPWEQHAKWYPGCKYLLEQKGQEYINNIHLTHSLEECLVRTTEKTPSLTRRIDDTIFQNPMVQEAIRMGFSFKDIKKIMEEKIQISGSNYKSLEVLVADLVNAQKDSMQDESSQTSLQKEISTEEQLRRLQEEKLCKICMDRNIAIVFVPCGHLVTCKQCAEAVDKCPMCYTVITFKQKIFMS
Chain of Dihydroorotate dehydrogenase (quinone), mitochondrial (Plasmodium falciparum (isolate 3D7)) (Q08210 whole entry, looked up): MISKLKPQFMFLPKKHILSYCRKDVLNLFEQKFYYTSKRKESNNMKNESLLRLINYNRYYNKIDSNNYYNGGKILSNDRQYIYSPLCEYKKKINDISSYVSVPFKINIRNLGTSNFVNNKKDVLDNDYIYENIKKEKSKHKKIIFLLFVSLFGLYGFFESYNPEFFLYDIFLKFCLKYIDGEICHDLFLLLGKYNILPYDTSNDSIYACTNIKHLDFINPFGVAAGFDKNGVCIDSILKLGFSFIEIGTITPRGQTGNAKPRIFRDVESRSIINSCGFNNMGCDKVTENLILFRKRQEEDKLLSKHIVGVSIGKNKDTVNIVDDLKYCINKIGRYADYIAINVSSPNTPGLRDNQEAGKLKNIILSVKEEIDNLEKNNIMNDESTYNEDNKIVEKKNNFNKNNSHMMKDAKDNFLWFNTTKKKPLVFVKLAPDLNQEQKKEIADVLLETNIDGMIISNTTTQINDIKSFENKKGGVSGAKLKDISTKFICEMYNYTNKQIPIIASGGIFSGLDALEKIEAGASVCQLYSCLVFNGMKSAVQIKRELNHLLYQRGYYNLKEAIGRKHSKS

For the molecule `CCCNC(=O)[C@@]1(Sc2ccc(C)cc2)CC(=O)N(Cc2cc(C(F)(F)F)cc(C(F)(F)F)c2)[C@@H]1c1ccc(CO)cc1`, the z-score in assay [1] was -0.259; in assay [2], 1.2; in assay [3] it was -0.609; in assay [4], -0.254; in assay [5] it was -0.312; in assay [6] it was -0.537. Moreover, the z-score in assay [7] is 0.196 (inactive); in assay [8] it was 0.293; in assay [9], -0.765; in assay [10] it was 0.149 (inactive); in assay [11], -0.258; in assay [12], -0.265 (inactive). Besides, the z-score in assay [13] is 0.905 (inactive); in assay [15], 0.366 (inactive); in assay [16] it was -0.977 (inactive); in assay [17], 0.484 (inactive); in assay [18] it was -0.0429 (inactive); in [19], 0.18. In addition, the composite z-score is -0.756 (inactive) in assay [14] and -0.127 in assay [20].

For the molecule `COC(=O)C(CC#Cc1ccc2c(c1)[C@]1(C(=O)N2)[C@H](C(=O)N2CCN(c3ncccn3)CC2)[C@H]2C(=O)O[C@H](c3ccccc3)[C@H](c3ccccc3)N2[C@@H]1c1ccc(O)cc1)C(=O)OC`, the z-score in [1] was 0.489; in assay [2], -0.569; in assay [3] it was 1.24; in assay [4] it was 0.142; in [5], -2.03; in [6] it was -0.921. Further, the z-score in assay [7] is 0.00989 (inactive); in assay [8] it was -1.09; in assay [9], -0.205; in [10] it was -0.423 (inactive); in assay [11], -0.146; in assay [12], 0.586 (inactive). Besides, the z-score in assay [13] was 0.235 (inactive); in [15], 1.67 (inactive); in assay [16], 1.25 (inactive); in [17] it was 0.167 (inactive); in assay [18] it was 0.26 (inactive); in [19] it was -1.47. The values for the composite z-score in assay [14] and in assay [20] were -15.3 (active) and 0.309, respectively.

As to `CC1C2C(CCCO)=CC(C3C(=O)N(C(N)=O)C(=O)C23)N1Cc1cccc(OC(F)(F)F)c1` (stereo not given), the z-score was -0.846 in assay [1]; -0.528 in [2]; 0.192 in assay [3]; -0.486 in [4]; 0.244 in [5]; -0.632 in [6]. Also, the z-score in assay [7] was -0.795 (inactive); in [8], 0.787; in [9] it was -0.547; in assay [10], -0.13 (inactive); in [11] it was 0.0337; in assay [12] it was -0.837 (inactive). The z-score in [13] was -0.402 (inactive); in assay [15] it was 0.437 (inactive); in [16], -0.369 (inactive); in [17], 0.0299 (inactive); in assay [18], -0.114 (inactive); in [19] it was -0.907. For the same molecule, the composite z-score was -0.766 (inactive) in assay [14] and -0.199 in assay [20].

For the molecule `C=CC[C@]1(C(N)=O)N=C(c2ccc(OCCCO)cc2)O[C@H]1c1ccccc1N=[N+]=[N-]`, the z-score in [1] is 0.772; in assay [2], 0.46; in assay [3], 1.49; in [4], -1.04; in assay [5], 0.656; in assay [6] it was 0.462. The z-score in [7] is 0.903 (inactive); in [8], -0.514; in assay [9] it was -0.747; in assay [10] it was -0.752 (inactive); in [11] it was 0.021; in [12], -0.925 (inactive). Besides, the z-score in [13] was -0.362 (inactive); in assay [15], 0.274 (inactive); in assay [16] it was 1.32 (inactive); in assay [17], 2.12 (inactive); in assay [18], 2 (inactive); in assay [19], -0.733. The composite z-score in assay [14] was 0.315 (inactive); in assay [20] it was 0.217.

On to `C=CC[C@H](O)c1ccc(O)c2ccccc12`, for which the z-score in assay [1] was 0.902; in assay [2], -0.0385; in [3], -0.817; in assay [4], -2.84; in assay [5], -3.71; in [6] it was -2.13. The z-score is 0.241 (inactive) in assay [7]; -0.752 in assay [8]; -1.71 in assay [9]; -0.409 (inactive) in assay [10]; -0.129 in assay [11]; -15.1 (active) in [12]. For the same molecule, the z-score in assay [13] is -1.42 (inactive); in [15], 0.614 (inactive); in [16], 0.891 (inactive); in assay [17], 0.682 (inactive); in assay [18] it was 0.419 (inactive); in [19] it was -1.05. For the same molecule, the composite z-score is -1.86 (inactive) in assay [14] and -0.113 in assay [20].

For the molecule `O=C(c1ccccc1)N1Cc2ccccc2C[C@@]2(N=C(c3ccc(OCCCO)cc3)O[C@H]2c2ccccc2)C1=O`, the z-score in [1] was -1.12; in [2], 0.862; in [3], -1.18; in assay [4], -3.31; in assay [5], -4.05; in assay [6], -1.68. In addition, the z-score in assay [7] was 0.471 (inactive); in [8], -1.25; in [9] it was -2.14; in assay [10], -2.63 (inactive); in [11] it was -1.51; in assay [12], 0.728 (inactive). Also, the z-score in assay [13] is -3.22 (inactive); in [15] it was 1.49 (inactive); in [16] it was 1.39 (inactive); in assay [17], 0.0557 (inactive); in assay [18], -0.469 (inactive); in assay [19], -3.73. The composite z-score in assay [14] is 0.23 (inactive); in [20], 0.0797.

As to `CCOC(=O)C[C@H]1[C@H](OC(=O)c2cc3ccccc3oc2=O)[C@@H](NC(=O)c2ccc(-c3ccccc3)cc2)c2cc(OCCCO)ccc2N1C(=O)Cc1ccc(OC)cc1`, the z-score in assay [1] is -0.382; in assay [2], 1; in assay [3] it was 0.0719; in assay [4], 0.17; in assay [5], -0.84; in assay [6], -0.0623. Also, the z-score is -1.08 (inactive) in assay [7]; -0.97 in assay [8]; -0.0508 in [9]; 0.0573 (inactive) in [10]; 0.288 in [11]; 0.0392 (inactive) in assay [12]. Moreover, the z-score in assay [13] is -0.346 (inactive); in assay [15] it was 0.285 (inactive); in [16] it was -0.0775 (inactive); in [17], -0.225 (inactive); in assay [18] it was -0.618 (inactive); in assay [19], -0.0232. Also, the composite z-score in assay [14] is -0.487 (inactive); in assay [20], -0.338.

With `C=CCNC(=O)[C@@H]1[C@H]2C(=O)O[C@H](c3ccccc3)[C@H](c3ccccc3)N2[C@H](c2ccc(O)cc2)[C@@]12C(=O)N(C(=O)OCCOC)c1ccc(C#CCC(C(=O)OC)C(=O)OC)cc12`, the z-score was 0.468 in [1]; 0.0473 in [2]; 0.419 in assay [3]; -1.83 in assay [4]; -2.88 in assay [5]; 0.206 in assay [6]. The z-score was 0.605 (inactive) in [7]; -0.161 in [8]; -0.012 in assay [9]; -0.419 (inactive) in [10]; 0.475 in assay [11]; -0.17 (inactive) in [12]. In addition, the z-score was 0.716 (inactive) in [13]; 0.089 (inactive) in assay [15]; 1.88 (inactive) in assay [16]; 1.09 (inactive) in assay [17]; 0.666 (inactive) in assay [18]; -1.73 in [19]. The composite z-score in assay [14] was -2.5 (inactive); in assay [20] it was 0.0859.

For `C=CCNC(=O)[C@@H]1[C@H]2C(=O)O[C@H](c3ccccc3)[C@H](c3ccccc3)N2[C@H](c2ccc(O)cc2)[C@@]12C(=O)Nc1ccc(C#CC3=CCCCC3)cc12`, the z-score in assay [1] was 0.0719; in assay [2], 0.266; in assay [3] it was -3.89; in [4], -3.35; in assay [5], -4.57; in [6], -1.42. For the same molecule, the z-score in [7] is 1.38 (inactive); in assay [8], -1.15; in assay [9] it was -1.2; in [10] it was -1.48 (inactive); in assay [11], -0.496; in [12], 0.233 (inactive). Moreover, the z-score in [13] is -3.25 (inactive); in assay [15] it was 1.66 (inactive); in [16], 1.28 (inactive); in [17], -0.33 (inactive); in [18], 0.254 (inactive); in [19], -6.25. Also, the figures for the composite z-score in assay [14] and in [20] were -0.691 (inactive) and 0.28, respectively.

The record behind these values is PubChem BioAssay.
